NadD inh = blocks S. aureus nicotinate mononucleotide adenylyltransferase; purified NadD enzyme, colorimetric absorbance read-out; inhibition, % at 20 µM; 0.78% of 360,000 active; in the data active = inhibition above about 26%
H9c2 TAG inh = reduces triacylglycerol accumulation in H9c2 cells; Nile Red lipid (TAG) fluorescence; cells loaded with 200 µM oleic acid; AID 651582; 0.66% of 230,000 active; inhibition, % at 12.5 µM;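 active = pattern-corrected inhibition of lipid staining of at least 50% with the nuclear-stain viability signal not falling by more than 50%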;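 also: 0% = DMSO wells and 100% = triacsin C control wells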
MPTP block = permeability transition pore inhibition; isolated mouse mitochondria, Ca2+ swelling absorbance, 30 min; inhibition, % at 10 µM; 1.4% of 360,000 active;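 active = inhibition of 50% or more, scaled per plate between neutral and stimulator controls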;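 also: 0% = DMSO wells given calcium and 100% = 1 mM EGTA wells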
aDG glyco act = increases alpha dystroglycan glycosylation; Pro5-aDG cells, alpha-DG glycosylation AlphaScreen (IIH6); 0% Pro5, 100% B10-LARGE cell signal; activation, % at 10 µM; 0.22% of 360,000 active; AID 624168;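 active = activation of at least 8% versus controls, or a plate z-score of at least 8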;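 also: Pro5 are CHO cells carrying HIG-tagged alpha-DG that lacks glycosylation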
H9c2 TAG conf = confirmation of triacylglycerol accumulation inhibitors | shares compounds with H9c2 TAG inh | H9c2 lipid accumulation, Nile Red fluorescence; cells loaded with 200 µM oleic acid | inhibition, % at 12.5 µM | 71% of 990 active | AID 651629;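 active = mean inhibition across replicates of 40% or more; inactive = mean inhibition below 40%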;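 also: plate controls were DMSO only wells for no effect and Triacsin C treated wells for full effect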
* marks the source's active call; other numbers are inactive results; . = no result given. Compounds with a hit are over-represented: about 2.7% of the library has one in this group of screens.

SMILES | NadD inh | H9c2 TAG inh | MPTP block | aDG glyco act | H9c2 TAG conf
O=C1C=CC(O)C2(CO)OC12 (configuration not stated) | -2 | 81* | -1 | 0 | 86*
Cn1c(O)c(C=NCCCCCC(=O)O)c(=O)n(C)c1=O | -2 | -16 | 0 | 0 | .
O=C(CC1C[C@H](C(=O)N2CCCCC2)[C@@]2(CCc3ccccc3)c3[nH]c4ccccc4c3CCN2C1=O)NCc1cccc(C(F)(F)F)c1 (some centres not stated) | 24 | 91* | 0 | 0 | 88*
COC(=O)[C@]1(CC(C)C)N[C@H](c2ccc(SC3CCCCC3)c(OC)c2)[C@@H]2C(=O)N(C)C(=O)[C@@H]21 | -4 | 20 | 1 | 0 | .
CCc1nn2c(N3CCOCC3)cc(C)nc2c1-c1ccc(F)cc1 | -2 | 70* | -2 | 0 | 64*
O=C(Nc1ccc2ccccc2c1)[C@@H]1C[C@H]1[C@@H](NP(=O)(c1ccccc1)c1ccccc1)c1ccccc1 | -6 | 52* | 0 | 0 | 34
CC(C)(C)OC(=O)N(CCc1ccccc1)Cc1ccccc1OCc1cccc(NC(=O)/C=C/c2ccccc2)c1 | 13 | 53* | -1 | 0 | 43*
CC1(C(=O)NS(=O)(=O)C2CC2)CCN(C(=O)c2ccccc2C(F)(F)F)C1 (configuration not stated) | 0 | 8 | 2 | 0 | .
O=C(COc1ccccc1Cl)N1CCNC1=O | -2 | -11 | -1 | 0 | .
Cc1ccc(NC(=O)c2ncn(CC(=O)NCc3ccc4[nH]ccc4c3)n2)cc1C | 0 | 33 | 1 | 0 | .
O=C(NCc1cccnc1)c1ccc(NS(=O)(=O)c2ccc(F)cc2)cc1 | -5 | 1 | -1 | 0 | .
Cc1ccc(Cl)cc1NC(=O)COC(=O)CCN1C(=O)C2CC=CCC2C1=O (configuration not stated) | 2 | -6 | -1 | 0 | .
CCN(C(=O)COC(=O)c1ccc([N+](=O)[O-])o1)c1cccc2ccccc12 | -4 | 69* | -2 | 0 | 88*
C[C@H](CO)N1C[C@H](C)[C@@H](CN(C)S(=O)(=O)c2ccccc2F)Oc2ncc(C#Cc3cccnc3)cc2C1=O | 12 | -2 | -1 | 0 | .
COc1cc([N+](=O)[O-])ccc1NC(=O)Nn1cnnc1 | -4 | -2 | -1 | 0 | .
COCCNc1nc(-c2ccc(OC)cc2C)c2sc(-c3ccccc3)cc2n1 | 10 | 60* | -2 | 0 | 19
Cc1ccc(-n2cc(CNCCCn3cccn3)c(-c3cccc(C)c3)n2)cc1 | -9 | 52* | 4 | 0 | 52*
COc1cc(/C=C(\CCC(=O)O)c2nc3ccccc3s2)ccc1OCC(=O)Nc1c(Cl)cccc1Cl | 20 | 6 | -2 | 0 | .
C=CC[C@@H](CC(=O)N(CCO)Cc1ccccc1)C(=O)N[C@@H](COC(=O)[C@@H](CC=C)Cc1ccc(F)cc1)Cc1ccccc1 | 0 | 75* | 0 | 2 | 62*
CCOC(=O)NC(NC(=S)Nc1ccccc1OC)C(Cl)(Cl)Cl (configuration not stated) | 0 | . | 1 | 2 | .
CCCCCOc1ccc(NC(=O)CSc2cccc3cccnc23)cc1 | 4 | 57* | 6 | 2 | 56*
CCN(CC)CCCNc1nc2cc(OC)c(OC)cc2c2nc(-c3ccccc3)nn12 | -10 | 61* | -1 | 0 | 36
CCOC(=O)c1c(CSC(=N)N)n(-c2ccccc2)c2cc(Br)c(OC(C)=O)cc12 | -7 | 62* | -4 | 0 | 68*
CCn1c2ccccc2c2cc(N)ccc21 | 18 | . | -2 | 0 | .
C[C@@H]1CNC(=O)c2c(C(=O)NCC(=O)OC(C)(C)C)ncn21 | 2 | -5 | 0 | 0 | .
SMILES | NadD inh | H9c2 TAG inh | MPTP block | aDG glyco act | H9c2 TAG conf
CCOc1ccc2nc(-c3ccccc3)nc(SCC(=O)Nc3ncc(C)s3)c2c1 | 27 | 83* | 1 | 0 | 81*
S=C(NCc1ccc(Cl)cc1)Nc1ccccc1Cl | -5 | 1 | 27 | 0 | .
Nc1cccc2nsnc12 | -4 | -1 | 0 | 0 | .
CCOC(=O)CC1COCCN1C(=O)c1cc(COc2ccc(F)cc2Cl)on1 (configuration not stated) | -11 | -16 | 0 | 0 | .
CC(C)(C)OC(=O)N(CCc1ccccc1)Cc1ccc(OCc2cccc(NC(=O)/C=C/c3ccccc3)c2)cc1 | 4 | 51* | 1 | 0 | 65*
Cc1ccc(F)cc1NC(=O)N1CCN(c2ccnc3cc(Cl)ccc23)CC1 | 4 | -10 | 33 | 0 | .
COc1cc(NC(=O)c2cc3cccc(OC)c3o2)cc(C(=O)Nc2cccc(C(F)(F)F)c2)c1 | 18 | 55* | 15 | 0 | 69*
CC(=O)Nc1ccc(-c2ccnc3c2CC(C(=O)NCc2cccc(Cl)c2)O3)cc1 (configuration not stated) | -2 | 58* | 0 | 0 | 63*
COc1ccc(C(=O)NCC(=O)OCc2ccc([N+](=O)[O-])cc2)cc1 | 2 | -11 | 4 | 0 | .
CCOC(=O)c1sc(NC(=O)CSc2nccc(C)n2)c(C#N)c1C | 2 | 2 | -1 | 0 | .
Cc1cc(N/N=C/c2ccc3c(c2)OCO3)nc2ccccc12 | -2 | 4 | 0 | 0 | .
CCC(=O)Nc1nonc1-c1nc2ccccc2n1Cc1cccc2ccccc12 | 23 | 50* | 13 | 0 | 65*
O=C(COc1cccc(F)c1)NNC(=O)Cc1ccc(Br)cc1 | -4 | 15 | -2 | 0 | .
CCCCOc1ccc(NC(=O)C(=O)NCCC2=CCCCC2)cc1 | 2 | 64* | -2 | 0 | 8
Cc1ccc2nc(-c3ccc(Cl)cc3)c(CC3CCCCC3)n2c1 | 2 | . | -1 | 0 | .
Cc1ccc(CNC(=O)c2ccc(N3CCCC3=O)cc2)cc1 | 6 | . | -2 | 0 | .
COc1ccc(S(=O)(=O)N2CCC(C(=O)NCCN3CCOCC3)CC2)cc1C | -2 | . | 1 | 0 | .
CCc1cc2c3c(c1)C1(C(=O)N3C(C)(C)C=C2C)C(C#N)=C(N)Oc2[nH]c(=O)[nH]c(=O)c21 (configuration not stated) | 7 | 51* | 0 | 0 | 49*
CCN(C[C@H]1N[C@@](C)(C(=O)OC)[C@H]2C(=O)N(Cc3ccccc3)C(=O)[C@@H]12)C(=O)Nc1ccc(C)cc1 | -4 | -4 | 0 | 0 | .
O=C(NCC(Cl)c1ccc2ccccc2c1)c1c(F)cccc1F (configuration not stated) | -6 | . | 1 | 0 | .
Cc1ccc2c(c1)N(C(=O)CCC(=O)NCCCN1CCC(Cc3ccccc3)CC1)CCO2 | -5 | 61* | 21 | 0 | 60*

Assay outcomes (PubChem BioAssay)
